The text below walks through data of PubChem BioAssay (NCATS).

Inconclusive results are not listed. Activity calls are given as the source filed them. Calls follow the shape of the full dose curve. Positions of bridges follow the written chain, without caps; N, C: chain ends. Non-standard residues stand in square brackets, D forms with d. Residues, ends and D or L forms follow the SMILES beside them. Groups on a side chain read outwards from the residue. *: point of attachment. Phg(4-OMe) = COc1ccc([C@H](N)C(=O)O)cc1; d(aIle) = CC[C@H](C)[C@@H](N)C(=O)O; d(aThr) = C[C@@H](O)[C@@H](N)C(=O)O; NMeF = CN[C@@H](Cc1ccccc1)C(=O)O; Isobutyryl = CC(C)C(=O)*; Octanoyl = CCCCCCCC(=O)*

This assay in a line: qHTS for inhibitors of Rabies Virus screened against the NCATS CANVASS Library (AID 1347402). The settings on record: Rabies virus infection cell assay; series mostly up to 45.9 µM.
Regarding `O=C1OC(CCO)c2cccc(O)c21` (configuration not stated), the compound was called inactive. The same measure for `COc1ccc([C@@H]2c3cc(OC)c(OC)cc3C(=O)C(C)C2C)cc1OC` (some centres not stated): “inactive”; for `CC(C)=CCC[C@]1(C)[C@H]2CC(=O)[C@@]3(CO3)[C@@H]1C2`: “inactive”; for `CC1(C)[C@H](Br)CC[C@]23C[C@]4(C)C(=O)CC12C[C@H]34`: “inactive”.

`C=C1[C@@]2(C)CC3C4(C)CCC(O)C(C)(C)C4CCC3(C)[C@]1(C(=O)OC)C(=O)C(C)(O)C2=O` (some centres not stated): the outcome was inactive.

As for `OCc1ccc2ocnc2c1`, the compound was classed as inactive. `CO[C@@H](C[C@@H](C)[C@@H](O)/C=C/C=C/CNC(=O)C(C)(C)[C@H](O)\C(C)=C/C=C\C=C\Cc1cnco1)[C@]1(O)[C@@H](C)C(=O)N(C)[C@@]12COC2=O`: the outcome was inactive. Take `C=CC(CCCCC)C1C(=O)NC(=O)C1C(=O)C1C2C(C)CC(C(=O)O)CC2CC1(O)C(=O)/C=C/C` (configuration not stated): the call was inactive.

For the compound `O[C@H]1c2ccccc2-c2c3c(cc4c2[C@@H]1NCC4)OCO3`, the compound was called inactive. The result for `CCCCCCCC(=O)N[C@@H](CC(C)C)C(=O)N[C@H](C=O)CCC(=O)O` (Octanoyl-Leu-Glu-aldehyde) reads “inactive”. On to `CC[C@H](C)[C@H]1NC(=O)[C@@H](NC(=O)C(C)C)[C@@H](C)OC(=O)[C@H](COC(=O)CNC(C)=O)NC(=O)[C@@H]([C@@H](C)O)NC(=O)[C@H](Cc2ccccc2)N(C)C(=O)[C@H](c2ccc(OC)cc2)NC1=O` (Isobutyryl-T[d(aIle)][Phg(4-OMe)][NMeF][d(aThr)]S([Gly-Ac]); ester 1-C), for which the call was inactive. The same measure for `O=Cc1ccc2n1C[C@@]1(C[C@H](O)[C@@H](CO)O1)OC2`: “inactive”.
